Measured values from the supplement of paper PMC7261846.
Structures can show the parent of a compound that is named as a salt. ± gives the uncertainty stated by the source.

Test system: Candida albicans SNY425 biofilm
Experiment: biofilm OD600 with compound plus antifungal (OD600 (absorbance)); higher = more biofilm remaining
[1] = assay detail: disruption of 24-h mature biofilm (compound + antifungal for a second 24 h)
[2] = assay detail: sustained inhibition (compound + antifungal during 90-min adherence and 24-h growth)

In the case of CC(C)CC(=O)N[C@H](C(=O)N[C@H](C(=O)N[C@@H](CC(C)C)[C@@H](O)CC(=O)N[C@@H](C)C(=O)N[C@@H](CC(C)C)[C@@H](O)CC(=O)O)C(C)C)C(C)C [Pepstatin A] + C[C@@H]1[C@H](O)[C@@H](C)/C=C/C=C/C=C/C=C/C=C/C=C/C=C/[C@H](O[C@@H]2O[C@H](C)[C@@H](O)[C@H](N)[C@@H]2O)C[C@@H]2O[C@](O)(C[C@@H](O)C[C@@H](O)[C@H](O)CC[C@@H](O)C[C@@H](O)CC(=O)O[C@H]1C)C[C@H](O)[C@H]2C(=O)O [amphotericin B] (first compound 12.5 µM), the “biofilm OD600” value [1] is reported as 0.272 ± 0.0097 and the “biofilm OD600” value [2] is reported as 0.199 ± 0.011.
In the case of CCCCC[C@H](CC(=O)NO)C(=O)N[C@H](C(=O)N1CCC[C@H]1CO)C(C)C [Actinonin] + OC(Cn1cncn1)(Cn1cncn1)c1ccc(F)cc1F [fluconazole] (first compound 12.5 µM), the “biofilm OD600” value [1] is reported as 0.267 ± 0.0099 and the “biofilm OD600” value [2] is reported as 0.145 ± 0.0085.
N=C(N)Nc1ccc(C(=O)Oc2ccc3cc(C(=N)N)ccc3c2)cc1 [Nafamostat mesylate] + OC(Cn1cncn1)(Cn1cncn1)c1ccc(F)cc1F [fluconazole] (first compound 12.5 µM) was tested, and the “biofilm OD600” value [1] was 0.262 ± 0.011 and the “biofilm OD600” value [2] was 0.104 ± 0.0089.
O=C(O)CNC(=O)C(CS)Cc1ccccc1 (racemic) [DL-Thiorphan] + CC[C@H](C)C[C@H](C)CCCCCCCCC(=O)N[C@H]1C[C@@H](O)[C@@H](NCCN)NC(=O)[C@@H]2[C@@H](O)CCN2C(=O)[C@H]([C@H](O)CCN)NC(=O)[C@H]([C@H](O)[C@@H](O)c2ccc(O)cc2)NC(=O)[C@@H]2C[C@@H](O)CN2C(=O)[C@H]([C@@H](C)O)NC1=O [caspofungin] (first compound 12.5 µM) was tested, and the “biofilm OD600” value [1] was 0.262 ± 0.013 and the “biofilm OD600” value [2] was 0.163 ± 0.0098.
For NC(=O)c1cccc(-c2cccc(OC(=O)NC3CCCCC3)c2)c1 + C[C@@H]1[C@H](O)[C@@H](C)/C=C/C=C/C=C/C=C/C=C/C=C/C=C/[C@H](O[C@@H]2O[C@H](C)[C@@H](O)[C@H](N)[C@@H]2O)C[C@@H]2O[C@](O)(C[C@@H](O)C[C@@H](O)[C@H](O)CC[C@@H](O)C[C@@H](O)CC(=O)O[C@H]1C)C[C@H](O)[C@H]2C(=O)O [amphotericin B] (first compound 12.5 µM), the “biofilm OD600” value [1] was 0.295 ± 0.0047 and the “biofilm OD600” value [2] was 0.178 ± 0.0061.
CC1CNc2c(cccc2S(=O)(=O)N[C@@H](CCCNC(=N)N)C(=O)N2CC[C@@H](C)C[C@@H]2C(=O)O)C1 (stereo partly drawn) [Argatroban] + C[C@@H]1[C@H](O)[C@@H](C)/C=C/C=C/C=C/C=C/C=C/C=C/C=C/[C@H](O[C@@H]2O[C@H](C)[C@@H](O)[C@H](N)[C@@H]2O)C[C@@H]2O[C@](O)(C[C@@H](O)C[C@@H](O)[C@H](O)CC[C@@H](O)C[C@@H](O)CC(=O)O[C@H]1C)C[C@H](O)[C@H]2C(=O)O [amphotericin B] (first compound 12.5 µM) was tested, and the “biofilm OD600” value [1] was 0.3 ± 0.018 and the “biofilm OD600” value [2] was 0.191 ± 0.0048.
COC(=O)C[C@H](NC(=O)[C@H](C)NC(=O)[C@@H](NC(=O)OCc1ccccc1)C(C)C)C(=O)CF + C[C@@H]1[C@H](O)[C@@H](C)/C=C/C=C/C=C/C=C/C=C/C=C/C=C/[C@H](O[C@@H]2O[C@H](C)[C@@H](O)[C@H](N)[C@@H]2O)C[C@@H]2O[C@](O)(C[C@@H](O)C[C@@H](O)[C@H](O)CC[C@@H](O)C[C@@H](O)CC(=O)O[C@H]1C)C[C@H](O)[C@H]2C(=O)O [amphotericin B] (first compound 12.5 µM) was tested, and the “biofilm OD600” value [1] was 0.296 ± 0.013 and the “biofilm OD600” value [2] was 0.184 ± 0.011.
With CC(C)(C)NC(=O)[C@@H]1C[C@@H]2CCCC[C@@H]2CN1C[C@@H](O)[C@H](Cc1ccccc1)NC(=O)[C@H](CC(N)=O)NC(=O)c1ccc2ccccc2n1 [saquinavir] + CC[C@H](C)C[C@H](C)CCCCCCCCC(=O)N[C@H]1C[C@@H](O)[C@@H](NCCN)NC(=O)[C@@H]2[C@@H](O)CCN2C(=O)[C@H]([C@H](O)CCN)NC(=O)[C@H]([C@H](O)[C@@H](O)c2ccc(O)cc2)NC(=O)[C@@H]2C[C@@H](O)CN2C(=O)[C@H]([C@@H](C)O)NC1=O [caspofungin] (first compound 12.5 µM) the “biofilm OD600” value [1] was 0.148 ± 0.0056 and the “biofilm OD600” value [2] was 0.042 ± 0.0016.
In the case of Cc1cccc(C)c1OCC(=O)N[C@@H](Cc1ccccc1)[C@@H](O)C[C@H](Cc1ccccc1)NC(=O)[C@H](C(C)C)N1CCCNC1=O [lopinavir] + OC(Cn1cncn1)(Cn1cncn1)c1ccc(F)cc1F [fluconazole] (first compound 12.5 µM), the “biofilm OD600” value [1] is reported as 0.246 ± 0.01 and the “biofilm OD600” value [2] is reported as 0.141 ± 0.021.
